# High-throughput results (PubChem)
# Hits are enriched below; roughly 21% of the tested compounds scored in any of these assays.
# Pf growth 96h – P. falciparum growth inhibition at 96 hours; P. falciparum luciferase reporter growth, 96 h; Potency, µM (titrated, usually from 28.7 µM), without a hit: at the highest dose activity change, negative = inhibition, most hits filed as inhibitors; actives 6.9% (n = 320,000); AID 504834; note: potency is the fitted concentration of half-maximal effect; % is set by controls: 0 for no effect and ±100 for the full control effect
#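 Luminescence readout: decreased luciferase signal marks inhibited growth of reporter-expressing P. falciparum in infected red cells (2% hematocrit, 0.05% parasitemia final), exposed to compound two generations (96 h, 37 C, 5% CO2).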
# Pf growth 48h – inhibits P. falciparum growth in the first generation, 48 h. P. falciparum luciferase growth in erythrocytes, 48 h. Potency, µM (top dose mostly 28.7 µM), inactives show at the highest dose activity change, negative = inhibition, usual class: inhibitors. actives 5.9% (n = 310,000); note: potency is the fitted concentration of half-maximal effect; % is set by controls: 0 for no effect and ±100 for the full control effect
#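 Luminescence readout; reporter = integrated firefly luciferase in P. falciparum. RBC culture at 2% hematocrit, 0.1% parasitemia final, 37 C/5% CO2; decreased signal taken as growth inhibition.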
# Sm TGR block – blocks Schistosoma mansoni thioredoxin glutathione reductase; purified TGR, DTNB reduction, TNB absorbance 405 nm; actives 3% (n = 360,000); AID 485364; Potency, µM (top dose mostly 114 µM), without a hit: top-dose activity change, negative = inhibition, actives largely listed as inhibitors; note: potency is the fitted concentration of half-maximal effect; % is set by controls: 0 for no effect and ±100 for the full control effect; nearly all actives have a fitted effect of over 60% in size
#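 TGR 20 nM + NADPH 100 uM (dispensed conc.), cpd preinc 15 min RT; start with NADPH (500 uM addition) then DTNB (15 mM addition). Kinetic TNB absorbance, 405 nm filter. Four-parameter Hill fit across titration.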
# Shiga toxin inh – Shiga toxin inhibition | Vero cells, Shiga toxin protein synthesis inhibition reporter | inhibition, % at 38.7 µM | actives 9.2% (n = 290,000); in the data active = inhibition mostly above about 28%, no sharp cut-off; inactive = mostly below about 43%; note: 0% is about no effect
# CHX counter – counter-screen for Shiga toxin inhibitors: cycloheximide protein synthesis inhibition. cell reporter, cycloheximide protein synthesis inhibition counterscreen. max response, %. actives 12% (n = 300,000); in the data active = max response mostly above about 13%, no sharp cut-off; inactive = mostly below about 14%; note: read at 38.3 µM for the half of the compounds with a filed dose; 0% is about no effect
# NS1 function inh – blocks influenza NS1 protein function; actives 0.4% (n = 270,000); Potency, µM (top dose mostly 46.1 µM), for inactives: at the top dose activity, positive = more growth; AID 2326; calls by dose curve; note: potency is the fitted concentration of half-maximal effect; actives are rising curves; nearly all actives have a fitted effect of over 50% in size
#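 Compounds were scored for reversing the slow growth caused by influenza A NS1 in S. cerevisiae, measured by optical density at 600 nm. Assay medium contained 2% galactose at pH 6.0; NS1-free yeast of the same strain were the positive control.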
# * marks the source's active call; other numbers are inactive results; ? = inconclusive; / = no result shown; + = active, no number. Unless noted, calls come from the whole dose curve; as a rule, active = well fitted curve in the direction sought with a large enough effect; inconclusive = small, poorly fitted or top-dose-only effect, or another doubt; inactive = no such curve, though single readings can be large; an effect the other way counts as inactive or inconclusive.
SMILES,Pf growth 96h,Pf growth 48h,Sm TGR block,Shiga toxin inh,CHX counter,NS1 function inh
Cc1csc2nc(CSc3nc4ccccc4o3)cn12,-27.0%,0.0%,-9.2%,70.6*,53.1*,-136.3%
Cc1ccc(C(=O)Nc2ccc(N3CCN(S(C)(=O)=O)CC3)cc2)cc1,15.8%,/,-9.4%,-3.4,9.5,4.0%
CC(Sc1nc2ccccc2c(=O)n1CC1CCCO1)C(=O)N(C)c1ccccc1 (centres undefined),?,?,-15.7%,/,/,/
CCN=C1SC(C(=O)Nc2cccc(C(=O)O)c2)CC(=O)N1CC (centres undefined),13.1µM*,-2.6%,?,-7.4,6.5,3.1%
COc1ccccc1NC(=O)Cc1coc2cc(C)ccc12,-26.4%,/,0.0%,24.3,24.0*,-58.4%
COC(=O)Nc1ccc(Cc2ccncc2)cc1,1.3%,3.0%,-0.8%,15.9,-1.1,1.4%
Cc1ccc(NS(=O)(=O)c2ccc(CCC(=O)NC3CC3)cc2)cc1,/,-23.7%,-10.0%,-17.5,-1.6,2.2%
C[N+](C)(C)CC(=O)N/N=C\c1c(O)ccc2ccccc12,/,/,/,/,/,-2.8%
CN(CCCNC(=O)c1cccn2c(=O)c3ccccc3nc12)Cc1ccccc1,?,?,-34.8%,-6.3,-3.4,2.9%
Cc1cccnc1CN1CCN(C(=O)CCc2nnc(CCc3ccccc3)o2)CC1,?,15.1%,-2.7%,73.6*,24.5*,-2.8%
CCOc1ccc(NC(=O)CSc2nc3c(oc4ccccc43)c(=O)n2CCOC)cc1,/,/,-0.6%,/,/,/
O=C(Nc1cccc(C(F)(F)F)c1)C1CCCO1 (centres undefined),?,8.3%,/,13.4,-2.7,-0.5%
COc1cc(-c2cc(OC)c3c(C)oc(C)c3c(=O)c2)ccc1OC(=O)c1cccc(Cl)c1,/,/,-13.8%,/,/,/
C=CCOC(=O)c1[nH]c2c(c1C)C(=O)CC(c1cc(OC)c(OC)c(OC)c1)C2 (centres undefined),11.7µM*,9.28µM*,-14.6%,-9.4,-1.1,-2.5%
COc1cccc(CN2CCN(C(=O)c3cc(-c4cccnc4)nc4ccc(C)cc34)CC2)c1,?,9.28µM*,-22.8%,-18.1,-1.7,-13.7%
Clc1nc(-c2cccnc2)nc2scc(-c3ccccc3)c12,1.04µM*,11.7µM*,-3.2%,40.1*,28.5*,-6.7%
CC12CC3CC(C)(C1)CC(C(=O)NC1=NCCS1)(C3)C2,11.7µM*,/,2.9%,8.2,-1.3,-239.4%
Cc1csc2ncnc(NC3CCN(Cc4ccccc4)CC3)c12,?,?,4.7%,-7.6,-2.3,-4.7%
Cc1ccc(Nc2sc(C(=O)c3ccccc3)c(N)c2C(=O)NC(C)C)cc1,/,/,31.6µM*,/,/,/
O=C1CCCN1CCCNc1ncnc2sccc12,15.9%,4.0%,4.6%,-6.8,-1.8,/
CCOC(=O)N1CCC(=NNc2ccnc3cc(Cl)ccc23)CC1,2.62µM*,?,?,12.2,4.4,/
CC(=O)NCCc1nc2cc(NC(=O)c3cccc([N+](=O)[O-])c3)ccc2n1C,160.6%,136.5%,7.0%,22.8,19.9,-0.6%
Cc1ccc(NC(=O)c2cncc(Br)c2)c([N+](=O)[O-])c1,?,59.5%,-0.6%,77.4*,11.3*,2.1%
CC(C)Oc1ccc(CCN)cc1Cl,-23.2%,3.6%,2.9%,-7.6,-2.4,8.9%
O=[N+]([O-])c1ccc(Cc2nnc(-c3ccc(F)cc3)o2)cc1,28.7%,113.9%,5.5%,74.7*,32.5*,/
SMILES,Pf growth 96h,Pf growth 48h,Sm TGR block,Shiga toxin inh,CHX counter,NS1 function inh
COc1cc(C2CC(=O)c3c([nH]c(C(=O)OCC4CCCCC4)c3C)C2)cc(OC)c1OC (centres undefined),/,/,5.5%,/,/,/
COc1ccccc1NC(=O)CNC(=O)c1ccccc1,/,4.9%,14.6%,2.6,-1.0,-0.1%
O=C(C[n+]1cnn(CC(=O)c2ccc(Cl)cc2Cl)c1)c1ccc([N+](=O)[O-])cc1,?,3.7µM*,6.9%,-12.0,-2.9,?
CC(C)(C)c1ccc(C(=O)N/C(=C\c2cccc([N+](=O)[O-])c2)C(=O)Nc2cccc(C(=O)O)c2)cc1,?,32.2%,?,14.0,-0.4,?
CCc1nc(C)c(C(=O)N2CCCC(C(=O)Nc3cccc(-c4cccc(C)c4)c3)C2)o1 (centres undefined),30.1%,-26.8%,-14.3%,86.6*,54.3*,-43.3%
O=C(Nc1ccc2c(c1)OCO2)c1ccc(CN2CCOCC2)cc1,0.1%,35.0%,-0.7%,59.8*,39.7*,11.2%
COc1ccccc1-n1c(COc2ccccc2-c2ccccc2)nnc1SCC(=O)c1c(N)n(C)c(=O)n(C)c1=O,?,16.6%,2.9%,4.9,-2.3,3.55µM*
Cc1cc(C)nc(CCNC(=O)c2cc(COc3ccc(F)cc3F)on2)n1,31.7%,-5.5%,-0.1%,-7.6,-4.1,4.0%
COc1cc(OC)cc(C(=O)Nc2ccc(C(=O)c3ccncc3)cc2)c1,?,27.1%,2.3%,21.2,16.4,-16.8%
O=[N+]([O-])c1ccccc1/C=N/N1CCN(c2ccncc2S(=O)(=O)N2CCCCC2)CC1,2.33µM*,11.7µM*,0.0%,5.2,7.7,21.7%
CCOC(=O)c1ccc(NC(=O)Nc2cc(C)cc(C)n2)cc1,-3.8%,29.9%,0.6%,13.0,-0.7,/
O=C(Cc1cccs1)Nc1ccc(Cl)cc1,/,42.6%,1.5%,+,17.4*,-6.6%
COc1ccccc1OCCn1c(C(C)Oc2ccccc2)nc2ccccc21 (centres undefined),/,/,3.3%,/,/,/
O=[N+]([O-])c1ccc(-c2cn3nc(-c4ccccc4)c(-c4ccccc4)nc3n2)cc1,20.9%,2.4%,2.5%,-10.5,-3.4,3.1%
Oc1ccc(-c2csc(-c3cccnc3)n2)cc1O,40.5%,117.1%,?,61.1*,54.3*,-8.5%
O=C(CCl)Nc1ccc(N=Nc2ccccc2)cc1,?,4.65µM*,39.8µM*,105.7*,128.1*,-66.9%
Cc1ccc(/S(C)=N/S(=O)(=O)c2ccc(C)cc2)cc1 (centres undefined),0.0%,42.8%,-24.3%,-13.3,-1.8,9.9%
O=C(N/N=C/c1cccc2ccccc12)C(=O)N1CCCC1,14.2%,19.0%,-0.3%,24.2,0.0,1.7%
NC(=S)NC(=O)/C=C/c1ccccc1,2.08µM*,32.7%,-6.5%,65.8*,30.3*,/
CC(CCc1ccccc1)NC(=O)c1ccc(Cl)nc1 (centres undefined),10.0%,-4.0%,8.0%,-23.9,0.9,-8.4%
COc1cc(/C=N/NC(=O)NC2CCCCC2)cc(OC)c1O,-1.6%,-2.7%,-18.7%,14.0,-2.8,6.7%
Cc1ccc(NC(=O)c2scc3c2CCCC3)cc1,?,376.0%,4.1%,73.5*,54.0*,-34.3%
